# Laboratory results: the supplement of paper PMC6555819
# Assays:
# Experiment in all cases: PBM binding z-score (relative to random genomic background probes); higher = stronger binding; sequences stand for … in GC…GCGATTGACAGCGTAGAATGAAGG
# [1] = system: FXR:RXRa (NR concentration 270 nM, RXRa partner concentration 90 nM)
# Outline: (§1)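 Ligand-free nuclear receptor dimers were bound for 1 h to custom Agilent 4×180K protein-binding microarrays. Detection used antibodies against each partner (one per run). Binding z-scores rest on regression-normalized fluorescence, with random background probes as the reference.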
# [2] = system: LXRa:RXRa (NR concentration 270 nM, RXRa partner concentration 90 nM)
# Outline: as §1
# [3] = system: LXRa homodimer (NR concentration 270 nM)
# Outline: as §1
# [4] = system: LXRb:RXRa (NR concentration 270 nM, RXRa partner concentration 90 nM)
# Outline: as §1
# [5] = system: LXRb homodimer (NR concentration 270 nM)
# Outline: as §1
# [6] = system: PPARa:RXRa (NR concentration 270 nM, RXRa partner concentration 90 nM)
# Outline: as §1
# [7] = system: PPARg:RXRa (NR concentration 180 nM, RXRa partner concentration 90 nM)
# Outline: as §1
# [8] = system: PPARg:RXRa 270nM:90nM, anti-RXR (NR concentration 270 nM, RXRa partner concentration 90 nM)
# Outline: as §1
# [9] = system: PPARg:RXRa 30nM:10nM, anti-RXR (NR concentration 30 nM, RXRa partner concentration 10 nM)
# Outline: as §1
# [10] = system: PPARg:RXRa 90nM:30nM, anti-RXR (NR concentration 90 nM, RXRa partner concentration 30 nM)
# Outline: as §1
# [11] = system: PPARg:RXRa DBDmut IVT, anti-RXR (DBD mutation: RXRa K156A/R161A, NR concentration 270 nM, RXRa partner concentration 90 nM)
# Outline: as §1
# [12] = system: PPARg:RXRa IVT, anti-PPARg (NR concentration 270 nM, RXRa partner concentration 90 nM)
# Outline: as §1
# [13] = system: PPARg DBDmut:RXRa IVT, anti-PPARg (DBD mutation: PPARg1 K132A/R137A, NR concentration 270 nM, RXRa partner concentration 90 nM)
# Outline: as §1
# [14] = system: PPARg DBDmut IVT, anti-PPARg (DBD mutation: PPARg1 K132A/R137A, NR concentration 270 nM)
# Outline: as §1
# [15] = system: PPARg homodimer (NR concentration 180 nM)
# Outline: as §1
# [16] = system: PXR:RXRa (NR concentration 270 nM, RXRa partner concentration 90 nM)
# Outline: as §1
# [17] = system: PXR homodimer (NR concentration 270 nM)
# Outline: as §1
# [18] = system: RARa:RXR (NR concentration 270 nM, RXRa partner concentration 90 nM)
# Outline: as §1
# [19] = system: RARa homodimer (NR concentration 270 nM)
# Outline: as §1
# [20] = system: RARb:RXRa (NR concentration 270 nM, RXRa partner concentration 90 nM)
# Outline: as §1
Sequence,PBM binding z-score [1],PBM binding z-score [2],PBM binding z-score [3],PBM binding z-score [4],PBM binding z-score [5],PBM binding z-score [6],PBM binding z-score [7],PBM binding z-score [8],PBM binding z-score [9],PBM binding z-score [10],PBM binding z-score [11],PBM binding z-score [12],PBM binding z-score [13],PBM binding z-score [14],PBM binding z-score [15],PBM binding z-score [16],PBM binding z-score [17],PBM binding z-score [18],PBM binding z-score [19],PBM binding z-score [20]
GTACCAAGGTGAATAGGCCGTTGATGAGTAGGCG,0.0834,0.126,-0.456,-0.22,-0.582,1.08,0.806,0.724,-0.00292,0.38,1.64,2.14,-0.316,-0.431,0.326,0.0653,-0.287,0.238,0.218,1.36
CCTGCTAGGTCATGGTCAGCTAGTCTACAGTATG,3.74,2.28,-0.0362,1.62,-0.295,3.45,2.38,2.89,0.503,1.92,4.65,3.97,0.24,-0.536,1.4,1.51,-0.479,2.41,-0.496,4.15
CCTTACGGGGCACGAGGTTATAGCACGACGAGCG,0.567,0.879,-0.304,0.509,-0.823,2.26,2.22,2.19,0.265,1.49,1.87,2.38,0.9,-1.3,0.427,0.836,-0.487,1.6,-0.309,1.9
CCTCGGAGGACAACAGAAGGTCAGAGCTGCCAGA,0.854,1.74,0.922,1.14,-0.67,1.78,0.435,0.249,-0.533,-0.218,0.129,0.0477,-0.565,-1.32,1.42,1.43,-0.04,1.95,0.344,3.02
TCATATAGGTAAAACAGGTGAAAGTCGGCATCTA,1.42,1.1,0.257,1.01,0.235,1.82,1.12,2.64,4.06,3.67,3.88,2.77,0.289,1.07,1.06,0.972,0.0725,1.62,1.05,0.579
CCTAGTTGGTCAAGGTGACACACGCTATAGGTAC,0.697,0.276,0.273,0.592,0.0749,1.33,1.71,1.93,0.466,1.32,1.63,3.11,0.179,0.257,1.46,0.478,0.557,1.28,1.57,1.86
ACTCAAAGTTCATCTAGGTAACGTAAGATATGCT,6.73,6.05,5.36,4.18,2.43,4.79,3.49,3.98,1.56,2.74,1.43,2.81,2.23,2.06,3.4,5.34,7.92,4.08,2.11,5.33
CATACAGGATCAGCTAGGCCAGAGTAGGGACGGC,-0.21,-0.464,0.0266,-0.7,-0.0365,-0.466,0.558,-0.422,-0.274,-0.505,-0.103,-0.208,0.289,0.351,0.422,-0.609,-0.0917,-0.441,0.241,-0.093
TCTATTAGTTGAATAGGGCAACCGAAACAGCGGA,0.393,0.654,-0.213,0.664,0.0451,1.16,0.438,1.92,3.61,2.81,2.01,1.19,0.574,0.929,0.658,0.411,0.0472,0.67,0.29,1.13
ACTAGCAGGCCAAGGGTCACACAAGATTAGTCCG,3.44,3.18,0.449,3.38,-0.147,4.88,8.73,6.99,6.3,7.72,1.49,4.04,-0.112,-0.266,1.49,3.56,0.101,4.6,0.267,3.76
AGCTCTAGGTAAAGTTCAGTGAAAGATCGATAGA,0.591,1.3,0.886,0.579,-0.0933,1.83,1.55,2.93,0.866,2.37,2.67,1.47,0.472,0.107,0.759,1.27,1.19,0.896,0.442,2.67
TAGCCTAGGGCAGATCGGGCCAGTATACGCTATA,-0.551,-0.549,-0.559,-0.757,-1.16,-0.359,0.168,-0.585,-0.695,-0.348,-0.53,-0.145,-0.91,-1.38,-0.781,-0.394,-0.7,0.406,-1.26,0.79
AAAGACAGGTGAGTGAAGGTAACTCAGCTGGACG,0.449,0.399,-0.509,-0.0849,-0.324,0.472,0.63,0.239,-0.273,0.0365,0.772,0.948,0.86,-0.373,0.59,-0.0597,0.232,0.219,0.262,0.715
CCGACTGGGGCATAAGATTACCATAAGCCAGCCC,-0.495,-0.33,-0.319,-0.411,-1.33,0.114,1.12,0.921,-0.305,0.461,3.26,1.75,-0.988,-1.17,0.089,-0.666,-0.41,-0.621,-0.486,0.112
ACTATGAGTTGAGACGAGGGCAACCGATAGGTTG,1.25,0.578,-0.194,0.311,-0.0217,0.709,0.835,0.44,0.0728,0.0976,-0.225,0.397,0.408,-0.21,0.118,3.34,0.321,1.23,-0.00647,1.32
TCTTATAGGTAATACAGGTGAAAGTCGGCATCTA,1.18,1.45,0.636,1.17,0.858,2.06,1.26,2.8,3.97,3.16,4.02,3.44,1.76,1.72,1.19,0.981,0.463,1.37,1.47,0.816
CCCGACAGGTGAGAAGGTAACTCAGCCTCGATTA,-0.0059,0.3,0.072,0.291,-0.434,0.726,0.396,0.584,-0.2,0.0512,0.828,0.811,-0.905,-0.776,0.497,-0.281,-0.233,-0.0407,0.0144,0.749
